Data from PubChem BioAssay AID624483 (NMMLSC, 2012).
Hit rate of the full screen: of about 360,000 compounds, about 11,000 (3.1%) were called active. Inconclusive results (about 2%) are left out. Cut-off read from the data, not from the text of the source: active = fluorescence intensity above about 16000; inconclusive = no clear call, values can overlap the other calls; inactive = below that. Many of the other results were omitted from the sample, so actives are more common in it than they were.

Assay: counter-screen for toxin protease inhibitors: compound fluorescence, primary screen, artefact control for toxin protease inhibitor project, biochemical, multiplex microsphere, HTS (AID 624483)
Conditions: compound autofluorescence counterscreen, microsphere flow cytometry; stronger effect = higher value
With CCOc1nnc(C)c2c(C)n(-c3cccc(Cl)c3)nc12 the fluorescence intensity was 23500 (active).
In the case of COCCNc1nc(Nc2ccccc2Cl)c2sc(-c3ccccc3)cc2n1, the fluorescence intensity is reported as 3680 (inactive).
For CCOC(=O)c1cc(-c2nnc(-c3cc(OC)c(OC)c(OC)c3)o2)c(C)nc1C, the fluorescence intensity was 3800 (inactive).
With c1ccc(CSc2nnc(-c3ccco3)c(-c3ccco3)n2)cc1 the fluorescence intensity was 20900 (active).
For O=C(CN1CCSCC1)N/N=C/c1ccc(F)cc1, the fluorescence intensity was 19800 (active).
In the case of CSCC(NS(=O)(=O)c1ccc(C)cc1)C(=O)O (stereo unspecified), the fluorescence intensity is reported as 4880 (inactive).
In the case of Cc1onc(-c2c(F)cccc2Cl)c1C(=O)OCC(=O)N1C(C)CCCC1C (stereo unspecified), the fluorescence intensity is reported as 3180 (inactive).
In the case of CN(C)C(=O)c1cccc(-c2cnc3sc(NCc4ccc5c(c4)OCO5)nn23)c1, the fluorescence intensity is reported as 3900 (inactive).
In the case of CC(C)CNS(=O)(=O)c1ccc(OCC(=O)Nc2ccc3c(c2)OCO3)c(Cl)c1, the fluorescence intensity is reported as 16300 (active).
In the case of CN1C[C@@H](CO)O[C@@H](n2cnc3c(N4CCN(CCO)CC4)ncnc32)C1, the fluorescence intensity is reported as 3470 (inactive).
For Cn1c(C(=O)NCCCN2CCCCC2)cc2sccc21, the fluorescence intensity was 8510 (inactive).
For CC(C)(C)Cc1c(C2CCCCC2)nc2ccc(Br)cn12, the fluorescence intensity was 5440 (inactive).
For CCN(CC)C(=O)c1ccc(NC(=O)c2cc(-n3cnnc3)ccc2Cl)cc1, the fluorescence intensity was 23800 (active).
For CC1CCCC(NC(=O)c2cccc(N3CCCC3=O)c2)C1C (stereo unspecified), the fluorescence intensity was 2560 (inactive).
In the case of CC(=O)c1c(C)n([O-])c2ccccc2[n+]1=O, the fluorescence intensity is reported as 23100 (active).
For CCc1nc2c(OCc3ccc(C(=O)OC)cc3)cccn2c1N(C)C(=O)C(C)C, the fluorescence intensity was 3990 (inactive).
For OC1CCCN(c2ncnc3c2nnn3Cc2c(F)cccc2Cl)C1 (stereo unspecified), the fluorescence intensity was 4220 (inactive).
For CCOC(=O)[C@H]1Nc2ccc(Cl)cc2[C@@H]2[C@H]1C1CC(c3ccccc31)N2C(=O)OCc1ccccc1 (stereo partly specified), the fluorescence intensity was 4370 (inactive).
For CC1=C(C(=O)N(C(C)C)C(C)C)CC(CC(=O)NCCCCc2ccccc2)C(=O)N1CCC1=CCCCC1 (stereo unspecified), the fluorescence intensity was 5390 (inactive).
For COC(=O)c1nc(NC(=O)c2ccc(Cl)cc2)n[nH]1, the fluorescence intensity was 12500 (inactive).
In the case of c1ccc2c(NC3C4CC5CC(C4)CC3C5)nc(N3CCOCC3)nc2c1 (stereo unspecified), the fluorescence intensity is reported as 4640 (inactive).
In the case of CCn1c(SCC(=O)Nc2ccc(Br)cc2)nc2sc3c(c2c1=O)CCN(C)C3, the fluorescence intensity is reported as 5890 (inactive).
In the case of CC(=O)N(c1ccc2oc(=O)sc2c1)S(=O)(=O)c1ccc(C)cc1, the fluorescence intensity is reported as 3830 (inactive).
In the case of Cc1ccc(CN(CC(=O)NC2CCCCC2)C(=O)c2csnn2)cc1, the fluorescence intensity is reported as 5650 (inactive).
With COc1ccc(COC[C@H](CC(C)C)N2CCN(C(=O)c3cccc(C(F)(F)F)c3)CCC2=O)cc1 the fluorescence intensity was 4210 (inactive).
With Cc1ccc(S(=O)(=O)N2CCN(c3ccccc3)CC2)cc1C the fluorescence intensity was 4010 (inactive).
With COc1ccc(N2CCN(C(=O)CCc3nc(-c4ccc(C)cc4)no3)CC2)cc1 the fluorescence intensity was 3440 (inactive).
In the case of CCCNC(=O)C1(C)CCN1C(=O)C1(c2ccccc2)CC1 (stereo unspecified), the fluorescence intensity is reported as 3570 (inactive).
With COc1cccc(-c2cc3nc(NCCOc4ccccc4Cl)n(C)c(=O)c3s2)c1 the fluorescence intensity was 3580 (inactive).
In the case of C=C(C)C(=O)O[C@H]1C/C(C)=C\C(=O)/C=C(\C)[C@H](O)[C@@H]2OC(=O)C(=C)[C@@H]21, the fluorescence intensity is reported as 2760 (inactive).
With COc1ccccc1-c1cc(NC(C)=O)c2ncc(-c3ccc(F)cc3)n2c1 the fluorescence intensity was 3190 (inactive).
With Cc1ccc(Cn2c(=N)c(S(=O)(=O)c3ccc(C)cc3)cc3c(=O)n4ccccc4nc32)cc1 the fluorescence intensity was 4390 (inactive).
With Cc1cc(C)c2cc(CN(Cc3cccs3)Cc3nnnn3CC3CCCO3)c(=O)[nH]c2c1 (stereo unspecified) the fluorescence intensity was 11000 (inactive).
In the case of CC1(Oc2ccc(Cl)cc2)CCN(Cc2csc3ccccc23)C1 (stereo unspecified), the fluorescence intensity is reported as 3910 (inactive).
For S=C(NCCCc1cnc[nH]1)NCCCN(Cc1ccc(Cl)c(Cl)c1)c1ccc(Br)cn1, the fluorescence intensity was 3910 (inactive).
With COc1ccccc1NC(=O)C1=C(C)Nc2nnnn2C1c1cccc(Br)c1 (stereo unspecified) the fluorescence intensity was 20400 (active).
For COc1ccc(-c2ccc(C(=O)NCCN3CCOCC3)c3occc23)c(C)c1, the fluorescence intensity was 3620 (inactive).
With CCN(CC)C(=O)CSc1ncnc2c1cnn2-c1ccccc1 the fluorescence intensity was 3150 (inactive).
With CC(C)c1ccc(NC(=O)NC2CCCCC2)cc1 the fluorescence intensity was 10400 (inactive).
In the case of Cc1cc(C)cc(-c2nnc(SCC(=O)NC3CC3)o2)c1, the fluorescence intensity is reported as 8900 (inactive).
For Cn1c(SCC(=O)C(C)(C)C)nnc1-c1ccccn1, the fluorescence intensity was 9760 (inactive).
In the case of CC1CCN(c2ccc([N+](=O)[O-])c(SCCO)c2)CC1, the fluorescence intensity is reported as 6270 (inactive).
For C#CCN(C[C@H]1[C@H](OC(=O)NC2CCCC2)[C@H](OC(=O)NC2CCCC2)C[C@H]2C(=O)N(c3ccccc3)C(=O)[C@@H]12)S(=O)(=O)c1ccc(C)cc1, the fluorescence intensity was 3750 (inactive).
For FC(F)(F)c1nnc2c3ccccc3c(Cl)nn12, the fluorescence intensity was 3190 (inactive).
With O=C(O)Cc1ccc(NC(=O)C2CCCCC2C(=O)O)cc1 (stereo unspecified) the fluorescence intensity was 4130 (inactive).
In the case of Cc1ccc(S(=O)(=O)N2CCN(C(=O)CCC(=O)NC3CCCc4ccccc43)CC2)cc1 (stereo unspecified), the fluorescence intensity is reported as 7770 (inactive).
With C=CCNC(=O)CC12CC3CC(C1)CC(CC(=O)NCC=C)(C3)C2 the fluorescence intensity was 4730 (inactive).
With CCCNC(=O)C1(C)CCCN(Cc2cccc(C(F)(F)F)c2)C1 (stereo unspecified) the fluorescence intensity was 3060 (inactive).
With Cc1cc(Cl)ccc1NNC(=O)c1snnc1C the fluorescence intensity was 3890 (inactive).
In the case of CCCCN1C(=O)C(CC(=O)NCc2cccs2)CC(C(=O)N2CCCCCC2)=C1C (stereo unspecified), the fluorescence intensity is reported as 5770 (inactive).
For COc1ccc(-n2c(C)cc(C(=O)CSc3nnc(-c4cccs4)o3)c2C)cc1, the fluorescence intensity was 18900 (active).
In the case of CCN(CC)CCCNC(=O)c1cc(-c2cccc(Cl)c2)on1, the fluorescence intensity is reported as 22000 (active).
In the case of Cc1ccccc1N1CCN(S(=O)(=O)c2ccc3ccccc3c2)CC1, the fluorescence intensity is reported as 4580 (inactive).
With COc1ccc(C(=O)CCC(=O)Nc2cccnc2)c(OC)c1 the fluorescence intensity was 5960 (inactive).
For CCCNC(=O)C1(C)CCN(C(=O)c2ccc(F)cc2Cl)C1 (stereo unspecified), the fluorescence intensity was 2840 (inactive).
For Clc1ccc(-c2nnc(SCc3nc4ccccc4s3)o2)cc1, the fluorescence intensity was 2530 (inactive).
In the case of CC(C)(C)NC(=O)C(=O)NCc1ccncc1, the fluorescence intensity is reported as 2060 (inactive).
For O=C(Nc1ccc(S(=O)(=O)N2CCOCC2)cc1)c1ccc2ncsc2c1, the fluorescence intensity was 4800 (inactive).
For Cc1cc(C)cc(OCC(=O)Nc2ccc(S(=O)(=O)Nc3ccccn3)cc2)c1, the fluorescence intensity was 2260 (inactive).
For Cc1ccc(NC(=O)CSc2nnc(-c3cnccn3)n2Cc2ccco2)cc1C, the fluorescence intensity was 3350 (inactive).
For C/C=C/C(=O)Nc1ccc(N2CCN(c3ccc(C(F)(F)F)cn3)CC2)nc1, the fluorescence intensity was 5380 (inactive).
For CCCCC(=O)Nc1ccc(C(=O)NCCCn2ccnc2)cc1, the fluorescence intensity was 10500 (inactive).
For Cc1noc(C)c1S(=O)(=O)N(C)C[C@H]1OCCCC[C@@H](C)Oc2ccc(NC(=O)CCCN(C)C)cc2C(=O)N([C@H](C)CO)C[C@@H]1C, the fluorescence intensity was 3820 (inactive).
In the case of OC(c1ccccc1)c1nc(/C=C/c2ccc(C(F)(F)F)cc2)cs1 (stereo unspecified), the fluorescence intensity is reported as 2820 (inactive).
With O=C(CC1NCCNC1=O)Nc1ccc(Oc2ccccc2)cc1 (stereo unspecified) the fluorescence intensity was 16900 (active).
In the case of O=S(=O)(N1CCCCC1)N1CCNCC1, the fluorescence intensity is reported as 9990 (inactive).
For O=C(/C(=N\O)n1cncn1)c1ccc(Br)cc1Br, the fluorescence intensity was 21600 (active).
With Cc1nnc(Sc2nc3c(c(=O)[nH]c(=O)n3C)n2Cc2ccccc2)s1 the fluorescence intensity was 5620 (inactive).
With O=C(NCCc1csc(-c2ccccc2)n1)c1ccccc1F the fluorescence intensity was 3720 (inactive).
In the case of O=C(c1c(F)cccc1F)N1CCN(S(=O)(=O)c2ccc3c(c2)OCCO3)CC1, the fluorescence intensity is reported as 4100 (inactive).
For CC1CCCN(C(=O)Cn2c(=O)oc3ccccc32)C1 (stereo unspecified), the fluorescence intensity was 3850 (inactive).
In the case of CCOc1cccc(-c2nnc(SCC(=O)NC3CC3)n2C)c1, the fluorescence intensity is reported as 5480 (inactive).
In the case of COc1ccc(-c2cc3nc(C)c(CCC(=O)NC(C)CCc4ccco4)c(C)n3n2)c(OC)c1 (stereo unspecified), the fluorescence intensity is reported as 3850 (inactive).
With CN(C(=O)COC(=O)CCCc1c[nH]c2ccccc12)c1c(N)n(Cc2ccccc2)c(=O)[nH]c1=O the fluorescence intensity was 3770 (inactive).
With c1ccc(-c2ccnc3nc(-n4cccc4)nn23)cc1 the fluorescence intensity was 16400 (active).
With Cn1c(=O)[nH]c(=O)c2c1nc(NCCCn1ccnc1)n2Cc1cccc(Br)c1 the fluorescence intensity was 4650 (inactive).
With Nc1nc2c(Br)ccc(Br)c2cc1C(=O)NCCc1ccccc1 the fluorescence intensity was 6050 (inactive).
With Clc1ccc(C2=CSC3=Nc4cccc5cccc(c45)N23)cc1 the fluorescence intensity was 21800 (active).
With COc1ccc(CCn2c(O)c(C=NCCCn3ccnc3)c(=O)[nH]c2=O)cc1OC the fluorescence intensity was 22700 (active).
For COC(=O)[C@]1(Cc2ccccc2)N[C@H](CN(C)S(=O)(=O)c2ccc(F)cc2)[C@@H]2C(=O)N(Cc3ccccc3)C(=O)[C@@H]21, the fluorescence intensity was 2850 (inactive).
With Cc1ccc(CN2C(=O)N/C(=C/c3cc(C)n(-c4ccccn4)c3C)C2=O)cc1 the fluorescence intensity was 9250 (inactive).
For CCC(C)NC(=O)CSC1=Nc2ccccc2C2=NC(CCC(=O)NCc3ccco3)C(=O)N12 (stereo unspecified), the fluorescence intensity was 19500 (active).
In the case of CNC(=O)c1ccsc1NC(=O)c1ccc(S(=O)(=O)N2CCOCC2)cc1, the fluorescence intensity is reported as 2470 (inactive).
With CCCOc1ccc(C2NC(=O)NC(c3ccccc3)=C2C(C)=O)cc1OCC (stereo unspecified) the fluorescence intensity was 16800 (active).
For CCCc1cc(=S)n2c([nH]c3ccccc32)c1C#N, the fluorescence intensity was 3240 (inactive).
For CCCc1cc(=O)oc2c(C)c(OCC(=O)Nc3ccccn3)ccc12, the fluorescence intensity was 4420 (inactive).
With COC(=O)c1ccc2nc(-c3ccc(Cl)cc3)c(Cc3cccc(F)c3)n2c1 the fluorescence intensity was 6340 (inactive).
For CC(Sc1ccccc1F)C(=O)Nc1cccc(S(=O)(=O)N2CCOCC2)c1 (stereo unspecified), the fluorescence intensity was 4000 (inactive).
With COc1ccccc1CNC(=O)c1cc(-c2cc(Cl)ccc2C)n[nH]1 the fluorescence intensity was 3000 (inactive).
With CS(=O)(=O)N(CC(=O)N1CCN(c2cccc(Cl)c2)CC1)c1ccccc1 the fluorescence intensity was 9910 (inactive).
With NC(=O)CSC1=Nc2ccccc2C2=NC(CCC(=O)NCc3ccc(F)cc3)C(=O)N12 (stereo unspecified) the fluorescence intensity was 3100 (inactive).
